tim23-1 inh: growth inhibitors of tim23-1 mutant yeast, primary screen, luminescence, uHTS. inhibition, % at 20 µM. hit rate 1.3% among 330,000. S. cerevisiae tim23-1 growth, BacTiter-Glo luminescence, 24 h;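 active = growth inhibition of the mutant yeast at or above 50%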;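 note: temperature-sensitive mutant grown at 25 °C; plate controls were DMSO-treated mutant yeast for no effect and medium wells lacking yeast for full effect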
NALP1 yeast inh: NALP1 inflammasome inhibitors in reconstituted yeast, colorimetric, S. cerevisiae, triplicate retest; AID 2071, 2009; S. cerevisiae NALP1/ASC/caspase-1 growth, X-gal OD620, 72 h; inhibition, % at 10 µM; hit rate 0.61% among 280,000; in the data active = inhibition mostly above about 24%, no sharp cut-off; inactive = mostly below about 32%
PfHsp90 set2: growth inhibition of PfHsp90-expressing yeast, primary screen, antimalarial PfHsp90 inhibitor project, S. cerevisiae, BacTiter-Glo luminescence, single point, set 2; BacTiter-Glo ATP, 48 h; yeast lacking PDR1 and PDR3 efflux regulators; inhibition, % at 9.4 µM; hit rate 0.32% among 310,000; AID 504621, 2011;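 active = every replicate shows inhibition above about 80%, whatever the replicate mean, limit read from the data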;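 note: 0% = DMSO neutral controls and 100% = 20 µM radicicol positive controls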
TIM10 inh: growth inhibitors of isogenic TIM10 control yeast, primary screen, counter-screen for tim10-1 yeast inhibitor project, luminescence, uHTS. S. cerevisiae TIM10 strain growth, BacTiter-Glo luminescence, 24 h. inhibition, % at 10 µM. hit rate 1.4% among 330,000;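 active = inhibition of 40% or more at the single tested concentration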;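 note: wild-type TIM10 isogenic control strain grown at permissive 25 °C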
NALP3 yeast inh: NALP3 inflammasome inhibitors in reconstituted yeast, primary screen, luminescence, uHTS; Yeast reconstituted NLRP3/ASC/caspase-1, beta-gal luminescence, 24 h; inhibition, % at 10 µM; hit rate 0.39% among 330,000;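 active = inhibition of 50% or more; inactive = inhibition below 50%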;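 note: plate controls were induced DMSO wells for no effect and uninduced yeast grown without galactose for full effect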
tim10-1 inh: growth inhibitors of tim10-1 mutant yeast, primary screen, luminescence, uHTS. S. cerevisiae tim10-1 ts strain growth, BacTiter-Glo, 24 h. inhibition, % at 20 µM. hit rate 2.2% among 330,000. AID 463190, 2010;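 active = inhibition of at least 40%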;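 note: mutant grown at 25 °C; 0% = DMSO wells with yeast and 100% = wells holding no yeast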
tim10-1 conf: growth inhibitors of tim10-1 mutant yeast, confirmation, single concentration, luminescence, S. cerevisiae; shares compounds with tim10-1 inh; S. cerevisiae tim10-1 ts strain growth, BacTiter-Glo, 24 h; inhibition, % at 20 µM; hit rate 56% among 7,400;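 active = inhibition of yeast growth at or above a set limit in either of two repeat tests at 20 µM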;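 note: tim10-1 mutant grown at permissive 25 °C to find synthetic lethal compounds; 0% = DMSO yeast wells and 100% = medium wells without yeast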
Active calls of the source: *; / = not tested or not shown. Hits are enriched below; roughly 4.1% of the tested compounds scored in any of these assays.

SMILES	tim23-1 inh	NALP1 yeast inh	PfHsp90 set2	TIM10 inh	NALP3 yeast inh	tim10-1 inh	tim10-1 conf
O=C1CN(C(=O)/C=C/c2cccc(Cl)c2)c2ccccc2N1	22	6	2	27	20	41*	34*
COc1ccc(C(=O)O/N=C(\N)c2ccc(Cl)cc2)cc1	38	22	-12	31	27	44*	46*
Cc1ccc(C(=O)Nc2ccc(C(=O)O)cc2NC(=O)c2ccc(C)cc2)cc1	16	16	-34	5	9	11	/
O=C(Nc1ncc2c(n1)CC(c1ccccc1)CC2=O)c1ccco1 (stereo not drawn)	15	-86	/	16	26	16	/
CCn1c(=N)n(CC(=O)c2ccc(Cl)c(Cl)c2)c2ccccc21	25	23	-19	8	27	42*	10
O=C(NCC(c1cccs1)N1CCOCC1)c1cc([N+](=O)[O-])cc([N+](=O)[O-])c1 (stereo not drawn)	19	29	20	-3	-7	42*	13
O=S(=O)(/N=C(/Sc1ccccc1)c1ccccc1)c1ccccc1	31	8	-5	39	12	52*	43*
COc1ccccc1CNC(=O)CN1C(=O)N(C)C2(CCCCC2)C1=O	7	/	/	13	17	8	/
CSc1ncccc1C(=O)OCC(=O)Nc1cccc(S(=O)(=O)N2CCOCC2)c1	18	/	-7	3	-1	11	/
CNC(=O)c1c[nH]c2ccc(S(=O)(=O)Nc3cccc(SC)c3)cc2c1=O	5	16	-28	5	12	-8	/
Cc1ccccc1C(=O)NC1CCCCCCC1	7	1	-20	-1	30	4	/
COc1cc(OC)cc(C(=O)NC(=S)NNC(=O)Cc2cccs2)c1	-39	-2	-12	15	23	40*	11
COc1ccc(C(=O)NCc2ccccc2CN2CCCC2)cc1S(=O)(=O)Nc1ccc(C)cc1	4	/	/	-1	3	-2	/
O=C(CN1C(=O)/C(=C\C=C\c2ccccc2)SC1=S)Nc1ccc(F)cc1	7	20	-21	14	-1	40*	23
O=C(NCCN1C(=O)S/C(=C\c2ccc(OC(F)F)cc2)C1=O)C1=COCCO1	43	/	/	28	11	44*	29
O=C(CCN1CCOCC1)c1ccc2c(c1)OCCO2	12	14	0	13	-2	8	/
C/C(=N\Nc1nc(-c2ccccc2)cs1)c1cccs1	22	16	-3	18	9	28	/
Cc1c(-c2ccccc2)sc(Br)c1C(=O)N1CCOCC1	41	1	-15	14	11	48*	23
COc1ccc(NC(=O)CN(C)CC(=O)N2CCCCCC2)cc1	7	/	3	11	22	9	/
C/C(=N\NC(=S)NC(C)C)c1ccc(-n2ccnc2)cc1	34	4	/	22	18	43*	20
Oc1ccc(Br)cc1-c1n[nH]c(=S)n1Cc1ccccc1	25	-15	-19	18	23	18	/
CCCCCCC(C)NC(=S)Nc1cc(S(=O)(=O)N(C)C)ccc1C (stereo not drawn)	4	17	/	11	1	41*	16
CC(=O)Nc1ccc(N2S(=O)(=O)c3ccccc3S2(=O)=O)cc1	24	4	-21	24	10	41*	17
O=C(Nc1cccc(S(=O)(=O)N2CCCCC2)c1)C1CCCN1S(=O)(=O)c1ccccc1F (stereo not drawn)	18	/	-23	9	6	9	/
COc1ccc(CCn2c(-c3ccc(F)cc3)nc3c(c(=O)c4ccccc4n3C)c2=O)cc1OC	9	27	/	7	27	-4	/
SMILES	tim23-1 inh	NALP1 yeast inh	PfHsp90 set2	TIM10 inh	NALP3 yeast inh	tim10-1 inh	tim10-1 conf
Cc1ccccc1-c1nn(-c2ccc(F)cc2F)cc1CNCC(C)O (stereo not drawn)	3	11	2	8	3	11	/
CCC/C=N/NC(=O)c1[nH]c2c([N+](=O)[O-])cccc2c1C	11	16	-12	32	6	41*	20
O=C(NCc1ccco1)c1ccc([N+](=O)[O-])o1	29	14	/	-7	12	42*	28
Cc1ccc2c(C)c(C(=O)NCCN3CCOC3=O)oc2c1C	-1	10	12	4	13	-9	/
CN(CCCC1CCCC1)C(=O)CC1C(=O)NCCN1Cc1cccc(F)c1F (stereo not drawn)	3	3	16	9	0	8	/
COc1ccc(NC(=O)C2CCN(S(=O)(=O)c3cccc4nonc34)CC2)cc1OC	0	9	27	12	-5	-6	/
COc1cc2c(C(=O)N3CCN(C)CC3)c(C)n(-c3ccccc3)c2cc1Br	21	1	-15	20	3	50*	27
COc1ccc(CN(C(=O)CN2C(=O)C(C)Oc3ccccc32)C2CCCC2)c(OC)c1 (stereo not drawn)	44	-4	-11	31	15	41*	29
Cc1ccc(N(C)C(=O)c2cc(S(=O)(=O)N3CCCC3)cn2C)cc1	8	20	-15	4	-1	-2	/
COc1ccccc1NC(=S)NC(=O)C(C)(C)C	23	19	-30	18	19	50*	17
CC(C)(C)C1=CC(=Nc2ccccc2N)C=C(C(C)(C)C)C1=O	6	25	-24	-4	2	7	/
COc1cc(/C=C/c2nc(-c3ccccc3O)n[nH]2)cc(OC)c1OC	45	16	-33	38	-12	40*	28
CCOC(=O)N1CCN(C(=O)c2ccc(OC)cc2)CC1	-5	0	-11	15	-4	8	/
CS(=O)(=O)c1ccc(C(=O)NNC(=O)c2ccccc2-n2cccc2)cc1	6	/	/	2	1	4	/
COc1ccc(S(=O)(=O)N2CCN(c3ccccc3OC)CC2)cc1	40	-6	8	9	9	43*	34*
Fc1ccccc1CNc1cc(Cl)cc(Cl)c1	26	8	-8	20	-10	59*	65*
CC(=O)N1CCN(c2ccccc2NC(=O)c2ccco2)CC1	2	12	-5	-3	11	13	/

Source: PubChem BioAssay
